Structures are written as SMILES. The whole screen tested about 48,000 compounds, of which about 13,000 (27%) showed an effect of 50% or more. Some of the results follow.

Here are results for 51 compounds from ChEMBL document CHEMBL3988442, “University of Dundee, Small-Polar-MMV Screening Library” (2021).

For the test, the system named is Wolbachia pipientis. Nature of the test: Anti-Wolbachia Cell-Based Screen. The following applies: 5 µM. On the set-up: scale not given: in the data most compounds retested in dose-response had high values. Type of test: functional.
Consider `CNC(=O)c1ccc(CN(C(=O)c2scnc2C)C2CC2)cc1`, for which the “Percent Effect” value is reported as 4.078%.

As to `OC(CN1CCC(c2ccn[nH]2)CC1)c1ccc(F)cc1` (stereo unspecified), the “Percent Effect” value was determined as 112.6%.

With `CCC(=O)N(C)Cc1cccc(OC(C)C)c1`, the “Percent Effect” value is -5.096%.

Consider `Cc1nn(C)c(C)c1C1CCCN1Cc1nc(-c2cccs2)no1` (stereo unspecified), for which the “Percent Effect” value is given as 66.61%.

On to `O=C(O)C(F)(F)F.c1ccc(CN2Cc3[nH]nc(COCC4CC4)c3C2)nc1`, for which the “Percent Effect” value is listed as -4.447%.

For the compound `Cc1nnc2n1CCN(C(=O)c1cn(-c3ccccc3)nn1)C2`, the “Percent Effect” value was determined as 102.5%.

On to `O=C(C1CC1)N1CCc2c(ncnc2NCCc2nc3c(s2)CCC3)C1`, for which the “Percent Effect” value is 7.369%.

Regarding `Cc1ccc(C(=O)NS(C)(=O)=O)cc1S(C)(=O)=O`, the “Percent Effect” value was -7.611%.

`CN1C(=O)CC(C(=O)O)C12CCN(Cc1ccc(F)cc1Cl)CC2` (stereo unspecified): the “Percent Effect” value was 0.7528%.

With `CC(=O)N1CCCN(CCCSCc2ccccc2)CC1`, the “Percent Effect” value is reported as -18.43%.

Turning to `CN(C)C(=O)Cn1c2c(ccc1=O)CC(NCc1ccoc1)CC2.O=C(O)C(F)(F)F` (stereo unspecified), the “Percent Effect” value is -9.512%.

Consider `CCn1ncnc1CN1CCC(CNC(=O)c2cccc(C)c2)C1` (stereo unspecified), for which the “Percent Effect” value was found to be 94.27%.

Consider `CC(C)c1ncc(-c2cc(C3CCC3)nc(N)c2C#N)cn1`, for which the “Percent Effect” value is on record as 96.4%.

As for `CC(C)NC1CCc2c(ccc(=O)n2CC2CC2)C1.O=C(O)C(F)(F)F` (stereo unspecified), the “Percent Effect” value is -1.359%.

`Cc1cc(C(=O)N2CCN(C(=O)CC(C)C)[C@@H]3CS(=O)(=O)C[C@@H]32)no1`: the “Percent Effect” value is listed as -7.208%.

As to `COCCc1noc(CN2CCN(c3ccc(OC)cc3)C(=O)C2C)n1` (stereo unspecified), the “Percent Effect” value is given as 97.33%.

Regarding `Cc1ccc(OCCC(=O)NCCCN2CCCC2=O)c(C)c1`, the “Percent Effect” value is reported as -5.078%.

As to `Cn1cnnc1S(=O)(=O)C1CCN(S(=O)(=O)C2CC2)CC1`, the “Percent Effect” value is on record as -4.739%.

With `Cc1cnccc1NCCn1ccnc1C1CCOC1` (stereo unspecified), the “Percent Effect” value is given as -4.825%.

Regarding `Cc1ccc(CN2CCN(Cc3ccc4nonc4c3)CC2=O)cc1`, the “Percent Effect” value was -11.42%.

In the case of `O=C(NCCOc1cccc(Cl)c1)C1CC(=O)N(CC2CC2)C1` (stereo unspecified), the “Percent Effect” value is -4.254%.

Take `CCOC(=O)N1C[C@H]2CC[C@@H]1CN(Cc1ccccc1)C2`: the “Percent Effect” value stood at -18.44%.

As to `COc1ccccc1CNC(=O)N1CCCC(CO)C1` (stereo unspecified), the “Percent Effect” value was 3.322%.

`COc1ccc(F)cc1CN1CCN(Cc2nccn2C)C(C)C1` (stereo unspecified): the “Percent Effect” value turned out to be -0.7274%.

With `O=C(O)c1ccc2[nH]cc(CN3CCOCC3)c2c1`, the “Percent Effect” value is -9.058%.

Regarding `Cc1ccc(C2(O)CCN(Cc3nc(C)n4ccccc34)CC2)nc1`, the “Percent Effect” value was -9.121%.

With `CN1C[C@@H](NC(=O)C(C)(C)C)C[C@H]1C(=O)NCc1ncc[nH]1`, the “Percent Effect” value is recorded as -5.014%.

Regarding `CSc1nc2cc(C)n(CC(=O)N3CCCC3)c2c(=O)n1CC(C)C`, the “Percent Effect” value was 4.703%.

Take `CN(C)CCNC(=O)Cn1cnc2cc(NC(=O)C3CC3)ccc21`: the “Percent Effect” value was 109.1%.

As to `Cc1noc(C)c1CN1CCC2(CC1)CC(Oc1cccnc1)C2.O=C(O)C(F)(F)F.O=C(O)C(F)(F)F`, the “Percent Effect” value is given as 7.225%.

As for `O=c1[nH]nc2c(N3CCC(NC4CCOCC4)CC3)nccn12`, the “Percent Effect” value was found to be 113.4%.

On to `CCN1CCCC1CN(CCN(C)C)S(=O)(=O)c1cccc(C#N)c1` (stereo unspecified), for which the “Percent Effect” value came to -13.07%.

For the compound `O=C(O)c1cccnc1N1CCN(Cc2ccc(F)cc2)C(CCO)C1` (stereo unspecified), the “Percent Effect” value is listed as -1.62%.

Take `c1cc(-c2ccc(CN3CCC4(CCNCC4)CC3)s2)[nH]n1`: the “Percent Effect” value was 13.89%.

Turning to `CCCn1cc(C(=O)N2CCCC2(C)c2nc(C)cc(N)n2)cn1` (stereo unspecified), the “Percent Effect” value came to 145.7%.

For the compound `COCCO[C@@H]1CCN(c2cc(OC)ncn2)[C@H]1Cc1cnn(C)c1`, the “Percent Effect” value is listed as -2.108%.

Regarding `COCCN1CC(=O)c2sc(NC(C)C)nc2C1`, the “Percent Effect” value came to 130.5%.

As to `CN1CCOC(c2cncc(CCC(=O)N(C)C)n2)C1` (stereo unspecified), the “Percent Effect” value came out at 119.8%.

As to `CNC(=O)NCC1CCC2(CCN(C(=O)c3ccccc3)CC2)CO1` (stereo unspecified), the “Percent Effect” value was 108.3%.

Turning to `CC(NC(=O)NCc1cc[nH]n1)c1ccc2c(c1)CCC(=O)N2` (stereo unspecified), the “Percent Effect” value is -0.03999%.

For the compound `Cc1nnn2c1COCC(CNC(=O)c1ccc3[nH]ccc3c1)C2` (stereo unspecified), the “Percent Effect” value stood at 13.15%.

On to `CC(=O)NCC(=O)N1Cc2cnc(CC(C)C)nc2C1`, for which the “Percent Effect” value is reported as 15.63%.

In the case of `COc1ccc(-c2cn(CCn3c(C)cc(C)nc3=O)nn2)cn1`, the “Percent Effect” value is recorded as 13.66%.

Turning to `CCCNC(=O)C(C)Nc1ccc(COCC)cc1` (stereo unspecified), the “Percent Effect” value was -5.955%.

As to `O=C(c1ccccn1)N1CCCC(c2nccn2Cc2ccncc2)C1` (stereo unspecified), the “Percent Effect” value was -10.11%.

For the compound `NCC(=O)N1CCCCC1c1ccc(F)cc1` (stereo unspecified), the “Percent Effect” value is -11.61%.

For `CCC(NC(=O)Nc1ccc(OC)c(C)c1)c1noc(C)n1` (stereo unspecified), the “Percent Effect” value came out at -4.029%.

Consider `O=C1O[C@@H]2CN(c3ncccn3)C[C@@H]2N1CCCc1ccc(F)cc1`, for which the “Percent Effect” value is on record as 0.8552%.

As for `Cc1ccccc1C(C)NC(=O)c1ccc(=O)n(C)c1` (stereo unspecified), the “Percent Effect” value was 28.6%.

Take `CCN(CCn1cccn1)Cc1nc(-c2ccoc2)oc1C`: the “Percent Effect” value is reported as -32.03%.

With `O=C(c1nc2c(s1)CCCN2CC1CC1)N1CCOCC1`, the “Percent Effect” value is 13.28%.
